The results in this text go back to publication PMC7862700, “An all-to-all approach to the identification of sequence-specific readers for epigenetic DNA modifications on cytosine”.

Experiment in all cases: DAPPL (digital affinity profiling via proximity ligation, sequencing); 10 mM Tris-HCl pH 7.5, 50 mM NaCl, 1 mM DTT, 4% glycerol, room temperature, 30 min; GST-TFs on glutathione beads, 16-mer random dsDNA library, 0.1% formaldehyde crosslink after washing; high values mean tight binding
For one test, the target named is T1, FLI1 (Homo sapiens, UniProt Q01543 1-452).
T1 sequence: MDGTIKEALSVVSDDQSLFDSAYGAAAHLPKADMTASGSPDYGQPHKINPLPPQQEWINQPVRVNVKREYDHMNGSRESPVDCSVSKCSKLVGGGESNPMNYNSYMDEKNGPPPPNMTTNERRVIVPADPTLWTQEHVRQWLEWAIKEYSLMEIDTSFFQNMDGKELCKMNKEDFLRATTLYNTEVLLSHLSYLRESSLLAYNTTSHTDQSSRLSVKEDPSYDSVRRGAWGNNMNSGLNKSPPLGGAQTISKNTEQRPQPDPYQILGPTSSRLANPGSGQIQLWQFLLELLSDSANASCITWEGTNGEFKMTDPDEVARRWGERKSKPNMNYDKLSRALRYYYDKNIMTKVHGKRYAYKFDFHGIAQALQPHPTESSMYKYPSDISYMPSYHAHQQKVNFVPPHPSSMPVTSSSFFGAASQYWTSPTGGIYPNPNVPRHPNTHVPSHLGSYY
As to conditions: protein: recombinant; tags: N-terminal GST; dsDNA, one strand shown. The procedure, abridged: (§1)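 Binding signal is each hexamer's read frequency for a factor divided by its frequency in the tag-only sample. The factors were GST-fused human transcription factors from yeast, captured on glutathione beads, DNA-barcoded and pooled with that sample. Pools were incubated with 200 nmole of a random double-stranded 16-mer DNA library in Tris/NaCl/DTT/glycerol buffer at room temperature for 30 min, then washed, crosslinked with 0.1% formaldehyde, proximity-ligated with BsaI/T4 ligase (1 h, 37 °C), PCR-amplified and sequenced on an Illumina NextSeq500.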

The target of the next test is T2, GABPA (Homo sapiens, UniProt Q06546 1-454).
T2 sequence: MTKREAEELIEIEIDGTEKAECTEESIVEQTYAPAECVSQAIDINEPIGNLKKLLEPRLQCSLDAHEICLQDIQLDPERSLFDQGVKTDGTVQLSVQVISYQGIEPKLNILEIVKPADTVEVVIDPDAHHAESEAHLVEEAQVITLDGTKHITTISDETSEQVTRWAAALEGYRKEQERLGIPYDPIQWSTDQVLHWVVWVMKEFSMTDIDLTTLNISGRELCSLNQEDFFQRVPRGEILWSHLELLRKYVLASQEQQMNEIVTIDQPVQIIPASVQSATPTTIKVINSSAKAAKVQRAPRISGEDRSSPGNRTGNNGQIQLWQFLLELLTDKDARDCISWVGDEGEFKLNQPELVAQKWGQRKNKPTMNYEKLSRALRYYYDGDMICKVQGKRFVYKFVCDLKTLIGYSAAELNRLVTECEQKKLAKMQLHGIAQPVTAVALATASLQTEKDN
As to conditions: protein: recombinant; tags: N-terminal GST; dsDNA, one strand shown. The procedure, abridged:
as §1

The target of another test is T3, ERG (Homo sapiens, UniProt P11308 1-479).
T3 sequence: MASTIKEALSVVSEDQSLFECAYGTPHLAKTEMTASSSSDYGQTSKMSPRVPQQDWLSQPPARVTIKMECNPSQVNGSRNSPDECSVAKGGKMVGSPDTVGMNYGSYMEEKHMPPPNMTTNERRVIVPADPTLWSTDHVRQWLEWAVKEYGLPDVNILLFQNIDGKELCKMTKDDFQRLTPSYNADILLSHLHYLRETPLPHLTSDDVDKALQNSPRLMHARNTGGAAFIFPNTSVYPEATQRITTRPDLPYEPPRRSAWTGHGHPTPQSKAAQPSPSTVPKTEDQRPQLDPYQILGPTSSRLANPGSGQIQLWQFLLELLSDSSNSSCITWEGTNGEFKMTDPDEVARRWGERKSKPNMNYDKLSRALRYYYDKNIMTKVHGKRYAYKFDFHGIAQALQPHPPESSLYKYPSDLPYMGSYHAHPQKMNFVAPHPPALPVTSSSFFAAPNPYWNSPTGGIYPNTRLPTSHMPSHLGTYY
Particulars: protein: recombinant; tags: N-terminal GST; dsDNA, one strand shown. The procedure, abridged: as §1

A further test deals with ELF1 (Homo sapiens, UniProt P32519 1-619). Particulars: protein: recombinant; tags: N-terminal GST; dsDNA, one strand shown. Summed up: as §1
Another test deals with T4, EHF (Homo sapiens, UniProt Q9NZC4 1-300).
T4 sequence: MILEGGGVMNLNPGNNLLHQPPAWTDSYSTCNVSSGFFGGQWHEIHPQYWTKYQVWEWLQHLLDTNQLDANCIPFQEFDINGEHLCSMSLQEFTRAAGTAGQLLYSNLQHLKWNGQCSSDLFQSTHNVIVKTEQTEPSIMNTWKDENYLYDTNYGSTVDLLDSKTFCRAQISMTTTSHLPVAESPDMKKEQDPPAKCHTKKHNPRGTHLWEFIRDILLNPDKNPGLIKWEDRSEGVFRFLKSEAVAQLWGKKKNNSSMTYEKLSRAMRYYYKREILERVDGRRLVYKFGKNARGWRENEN
Particulars: protein: recombinant; tags: N-terminal GST; dsDNA, one strand shown. Summed up:
as §1

Another test has as its target SPI1 (Homo sapiens, UniProt P17947 1-270). As to conditions: protein: recombinant; tags: N-terminal GST; dsDNA, one strand shown. Summed up: as §1
Another test deals with T5, ELK3 (Homo sapiens, UniProt P41970 1-407).
T5 sequence: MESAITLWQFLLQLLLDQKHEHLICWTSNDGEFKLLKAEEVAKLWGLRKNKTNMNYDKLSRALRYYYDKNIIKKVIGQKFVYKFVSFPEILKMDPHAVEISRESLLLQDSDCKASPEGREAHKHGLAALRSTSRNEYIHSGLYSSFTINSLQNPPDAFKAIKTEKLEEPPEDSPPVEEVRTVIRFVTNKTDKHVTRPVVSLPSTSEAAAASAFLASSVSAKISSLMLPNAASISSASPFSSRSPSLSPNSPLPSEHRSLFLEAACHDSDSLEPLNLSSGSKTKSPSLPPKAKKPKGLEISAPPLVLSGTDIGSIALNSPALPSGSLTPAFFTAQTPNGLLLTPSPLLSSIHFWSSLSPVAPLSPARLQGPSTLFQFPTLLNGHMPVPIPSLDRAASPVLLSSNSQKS
Particulars: protein: recombinant; tags: N-terminal GST; dsDNA, one strand shown. Summed up:
as §1

In a further test the target is T6, FEV (Homo sapiens, UniProt Q99581 1-238).
T6 sequence: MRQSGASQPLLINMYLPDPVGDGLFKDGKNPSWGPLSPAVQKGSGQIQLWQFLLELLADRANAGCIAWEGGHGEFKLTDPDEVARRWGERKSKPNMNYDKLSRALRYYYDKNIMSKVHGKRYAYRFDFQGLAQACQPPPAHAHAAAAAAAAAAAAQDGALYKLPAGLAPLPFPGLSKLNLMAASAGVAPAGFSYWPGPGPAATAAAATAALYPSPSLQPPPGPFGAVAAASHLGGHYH
As to conditions: protein: recombinant; tags: N-terminal GST; dsDNA, one strand shown. The procedure, abridged:
as §1

For another test, the target named is ETV5 (Homo sapiens, UniProt P41161 1-510). Particulars: protein: recombinant; tags: N-terminal GST; dsDNA, one strand shown. Summed up:
as §1

The target of the next test is HSF1 (Homo sapiens, UniProt Q00613 1-529). As to conditions: protein: recombinant; tags: N-terminal GST; chain copies: 3; dsDNA, one strand shown. The procedure, abridged: as §1
In a further test the target is T7, ELK4 (Homo sapiens, UniProt P28324-2 1-405).
T7 sequence: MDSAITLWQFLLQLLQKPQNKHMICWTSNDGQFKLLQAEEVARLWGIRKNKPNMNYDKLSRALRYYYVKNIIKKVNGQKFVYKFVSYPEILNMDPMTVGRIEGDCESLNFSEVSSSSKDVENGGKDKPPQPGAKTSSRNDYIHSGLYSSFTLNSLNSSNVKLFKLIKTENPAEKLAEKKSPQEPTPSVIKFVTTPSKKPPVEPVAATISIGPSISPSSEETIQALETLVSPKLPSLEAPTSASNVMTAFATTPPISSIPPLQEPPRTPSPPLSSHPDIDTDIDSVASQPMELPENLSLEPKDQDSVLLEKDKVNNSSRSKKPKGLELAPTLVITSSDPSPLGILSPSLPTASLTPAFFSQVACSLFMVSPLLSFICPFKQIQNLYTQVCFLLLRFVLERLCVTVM
Particulars: protein: recombinant; tags: N-terminal GST; dsDNA, one strand shown. The procedure, abridged: as §1

A further test concerns the target T8, ELF3 (Homo sapiens, UniProt P78545 1-371).
T8 sequence: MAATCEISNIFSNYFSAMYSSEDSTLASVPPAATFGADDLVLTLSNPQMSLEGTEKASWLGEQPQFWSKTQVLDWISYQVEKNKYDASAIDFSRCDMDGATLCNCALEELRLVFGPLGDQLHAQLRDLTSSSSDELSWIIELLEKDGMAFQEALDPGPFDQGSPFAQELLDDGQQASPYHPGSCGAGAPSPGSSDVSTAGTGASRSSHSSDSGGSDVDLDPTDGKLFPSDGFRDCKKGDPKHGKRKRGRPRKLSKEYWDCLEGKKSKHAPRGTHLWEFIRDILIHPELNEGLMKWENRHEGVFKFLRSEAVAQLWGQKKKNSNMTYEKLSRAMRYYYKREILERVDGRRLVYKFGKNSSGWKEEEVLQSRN
Particulars: protein: recombinant; tags: N-terminal GST; dsDNA, one strand shown. Summed up: as §1

Another test has as its target CRX (Homo sapiens, UniProt O43186 1-299). As to conditions: protein: recombinant; tags: N-terminal GST; dsDNA, one strand shown. The procedure, abridged: as §1
A further test addresses ETV1 (Homo sapiens, UniProt P50549 1-477). Particulars: protein: recombinant; tags: N-terminal GST; dsDNA, one strand shown. The procedure, abridged: as §1

ELF1, sequence (P32519 whole entry): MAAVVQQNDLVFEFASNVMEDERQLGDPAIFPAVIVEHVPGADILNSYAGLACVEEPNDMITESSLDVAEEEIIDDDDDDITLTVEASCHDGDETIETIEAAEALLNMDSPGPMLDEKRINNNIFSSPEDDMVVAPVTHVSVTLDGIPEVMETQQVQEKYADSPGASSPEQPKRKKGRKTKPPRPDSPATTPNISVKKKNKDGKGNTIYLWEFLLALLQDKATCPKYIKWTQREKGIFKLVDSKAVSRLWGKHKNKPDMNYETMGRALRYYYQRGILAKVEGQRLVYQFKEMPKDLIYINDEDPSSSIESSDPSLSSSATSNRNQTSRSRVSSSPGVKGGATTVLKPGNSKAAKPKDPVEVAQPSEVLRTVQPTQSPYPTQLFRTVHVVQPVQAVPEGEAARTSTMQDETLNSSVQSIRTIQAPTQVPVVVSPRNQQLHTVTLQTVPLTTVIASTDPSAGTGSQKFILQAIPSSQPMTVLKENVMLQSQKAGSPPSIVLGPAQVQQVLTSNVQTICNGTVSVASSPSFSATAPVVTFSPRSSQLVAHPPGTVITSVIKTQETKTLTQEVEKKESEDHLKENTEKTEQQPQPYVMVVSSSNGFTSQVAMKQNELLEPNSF
ETV5, sequence (P41161 whole entry): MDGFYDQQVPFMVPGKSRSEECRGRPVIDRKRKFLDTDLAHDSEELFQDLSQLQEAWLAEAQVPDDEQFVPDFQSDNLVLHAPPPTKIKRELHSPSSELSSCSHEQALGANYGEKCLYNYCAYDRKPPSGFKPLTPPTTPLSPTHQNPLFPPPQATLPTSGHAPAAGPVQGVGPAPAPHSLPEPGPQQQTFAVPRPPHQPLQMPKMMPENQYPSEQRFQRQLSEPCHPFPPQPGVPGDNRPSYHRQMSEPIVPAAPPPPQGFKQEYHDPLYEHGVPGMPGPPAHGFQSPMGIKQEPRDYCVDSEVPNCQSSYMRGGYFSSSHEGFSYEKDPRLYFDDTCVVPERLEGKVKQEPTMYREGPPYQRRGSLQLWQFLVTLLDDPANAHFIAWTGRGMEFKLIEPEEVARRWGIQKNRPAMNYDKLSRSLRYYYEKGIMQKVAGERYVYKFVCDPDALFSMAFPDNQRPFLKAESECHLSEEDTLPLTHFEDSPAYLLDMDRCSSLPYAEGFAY
CRX, sequence (O43186 whole entry): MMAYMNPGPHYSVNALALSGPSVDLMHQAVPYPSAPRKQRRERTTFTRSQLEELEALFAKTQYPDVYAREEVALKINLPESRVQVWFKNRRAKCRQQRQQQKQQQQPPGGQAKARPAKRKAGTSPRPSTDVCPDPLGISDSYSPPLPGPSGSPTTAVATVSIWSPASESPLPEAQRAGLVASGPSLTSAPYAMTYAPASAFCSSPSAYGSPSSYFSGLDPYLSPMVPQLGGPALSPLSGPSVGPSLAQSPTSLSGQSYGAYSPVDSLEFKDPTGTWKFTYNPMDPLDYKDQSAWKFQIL
HSF1, sequence (Q00613 whole entry): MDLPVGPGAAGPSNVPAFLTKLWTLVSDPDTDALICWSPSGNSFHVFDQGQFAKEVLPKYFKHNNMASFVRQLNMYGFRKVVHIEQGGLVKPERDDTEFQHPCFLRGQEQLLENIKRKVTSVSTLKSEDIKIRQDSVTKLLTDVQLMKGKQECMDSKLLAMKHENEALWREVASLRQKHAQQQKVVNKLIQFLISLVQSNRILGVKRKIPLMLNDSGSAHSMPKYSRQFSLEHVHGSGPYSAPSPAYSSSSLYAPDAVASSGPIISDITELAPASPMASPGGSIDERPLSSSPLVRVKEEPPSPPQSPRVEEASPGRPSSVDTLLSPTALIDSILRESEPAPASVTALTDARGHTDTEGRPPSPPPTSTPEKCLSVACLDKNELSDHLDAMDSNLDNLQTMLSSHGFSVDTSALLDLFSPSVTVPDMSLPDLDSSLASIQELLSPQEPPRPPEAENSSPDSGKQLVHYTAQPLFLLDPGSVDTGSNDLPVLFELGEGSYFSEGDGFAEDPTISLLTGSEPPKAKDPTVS
ETV1, sequence (P50549 whole entry): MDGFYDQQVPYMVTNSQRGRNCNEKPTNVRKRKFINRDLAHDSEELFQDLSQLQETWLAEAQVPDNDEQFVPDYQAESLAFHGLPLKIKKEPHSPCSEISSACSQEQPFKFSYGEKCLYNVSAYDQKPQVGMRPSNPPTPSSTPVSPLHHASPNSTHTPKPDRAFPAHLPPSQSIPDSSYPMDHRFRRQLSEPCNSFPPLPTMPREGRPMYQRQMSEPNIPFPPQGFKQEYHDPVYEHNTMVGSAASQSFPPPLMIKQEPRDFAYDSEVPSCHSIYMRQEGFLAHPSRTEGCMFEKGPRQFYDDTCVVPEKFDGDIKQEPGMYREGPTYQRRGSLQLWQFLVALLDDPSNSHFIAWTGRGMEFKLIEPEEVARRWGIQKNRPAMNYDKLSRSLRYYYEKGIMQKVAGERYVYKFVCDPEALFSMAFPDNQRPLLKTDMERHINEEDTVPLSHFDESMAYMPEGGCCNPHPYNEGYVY

For the sequence GGCTTA, the binding signal was 1.05 fold enrichment (6-mer frequency, TF over GST control) with FLI1; 1.17 fold enrichment (6-mer frequency, TF over GST control) in the test with GABPA; 1.04 fold enrichment (6-mer frequency, TF over GST control) with ERG; 1.08 fold enrichment (6-mer frequency, TF over GST control) with ELF1; 1.02 fold enrichment (6-mer frequency, TF over GST control) in the test with EHF; 1.02 fold enrichment (6-mer frequency, TF over GST control) with SPI1. The binding signal with ELK3 was 1.01 fold enrichment (6-mer frequency, TF over GST control); in the test with FEV, 1.08 fold enrichment (6-mer frequency, TF over GST control); with ETV5, 1.03 fold enrichment (6-mer frequency, TF over GST control); with HSF1, 2.04 fold enrichment (6-mer frequency, TF over GST control); in the test with ELK4, 1.16 fold enrichment (6-mer frequency, TF over GST control); with ELF3, 1.14 fold enrichment (6-mer frequency, TF over GST control). Besides, the binding signal in the test with CRX was 3.34 fold enrichment (6-mer frequency, TF over GST control); in the test with ETV1, 1.11 fold enrichment (6-mer frequency, TF over GST control).
